In the OligoGym collection:

molecular target: C8orf86; assay: pooled miR-30 sensor sort-seq; sequence = guide strand; conditions: shRNA
Note: reference of the scale not given here.

Sequence	sensor-assay potency score (higher = more potent)
TTTCCTTCCCTTCTGTCCCAAA	-1.07
TTCTAATCAACTCCTCAGCTGG	-0.81
TAATTCAGGAGTTCTGGGCGGG	0.0945
TTGCTTCTAATCAACTCCTCAG	-0.327

molecular target: C9orf100; assay: as above; conditions: shRNA

Sequence	sensor-assay potency score (higher = more potent)
TGAAGCCGTACAAACCTCCGGA	0.131
TTTCTTTAGCTGCTCCTGCAGG	-0.717
TATTTTTCTTTAGCTGCTCCTG	-0.997
TAAGCAGTAGCTTCTCATGAGG	-1.31
TCGGTCTCTAGCAGCTCCCGGG	-1.38
TCAGACTGTGGTACCAGCGTGA	0.191
TTGATGGTCAGGGCTGTTGGGA	-1.1
TTCTTGGTAGCGCCGCTCGGTC	-1.6
TTATAGAGCTCCAAGTGGCGGC	-0.479
ATCTGGAGTAGCTTGGTCCAGG	-1.26
TTGGTTATAGAGCTCCAAGTGG	-0.209
AAATTGGTTATAGAGCTCCAAG	-1.5
